Assay results taken from the supplement of paper PMC7156485.
Unmarked numbers belong to inactive results.
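Note: TDF is a line of transformed human dermal fibroblasts of mesenchymal origin.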

Each compound was assayed on HCC1569 (assay: H1.0 immunofluorescence intensity relative to DMSO (% of DMSO); higher = stronger H1.0 induction, active = 140 or more). Details: concentration: 10 µM; 24 h.
Outline: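 Treatment: HCC1569 and TDF cells, 800 per well in 384-well plates with RPMI and 10% FBS, were given compounds at 10 µM for 24 h at 37 °C, in triplicate. Readout: after 3.7% formaldehyde fixation, cells were stained with a rabbit anti-H1.0 antibody, an AlexaFluor 647 secondary and DAPI. Reported values are H1.0 nuclear intensity or cell number as percent of the plate control, taken as the median of replicates, with positional smoothing for HCC1569.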
Work on `CCCCC=CCCCCCCCC(=O)O` [9(E)-Tetradecenoic acid] yielded an H1.0 immunofluorescence intensity of 98.
`Cn1c(=O)c2c(ncn2Cc2ccc(C(C)(C)C)cc2)n(C)c1=O` was tested, and the H1.0 immunofluorescence intensity was 154 (active).
`C=CCc1ccccc1OCC(O)CNC(C)C.Cl` (centres undefined) [Alprenolol hydrochloride] gave an H1.0 immunofluorescence intensity of 104.
For `COc1ccc(-c2ccc(N)[n+](CCCC(=O)O)n2)cc1.[Br-]`, the H1.0 immunofluorescence intensity was 103.
Work on `CN(C)C(=S)NN=C(c1ccccn1)c1ccccn1` [(Z)-di(2-pyridinyl)methanone N,N-dimethylthiosemicarbazone] yielded an H1.0 immunofluorescence intensity of 106.
For `O=C(NCCN1CCC(n2c(=O)[nH]c3cc(Cl)ccc32)CC1)c1ccc(F)cc1`, the H1.0 immunofluorescence intensity was 99.5.
In the case of `O=S(=O)(c1cccc2cnccc12)N1CCCNCC1`, the H1.0 immunofluorescence intensity is reported as 98.2.
`Brc1c(NC2=NCCN2)ccc2nccnc12` gave an H1.0 immunofluorescence intensity of 96.8.
`CC(C)(C)n1nc(-c2ccc(Cl)cc2)c2c(N)ncnc21` was tested, and the H1.0 immunofluorescence intensity was 182 (active).
`CCCCCCCCCCCCCCCCCCCCC(=O)O` [Heneicosanoic acid] gave an H1.0 immunofluorescence intensity of 103.
For `CN1C(CC(=O)c2ccccc2)CCCC1CC(O)c1ccccc1.Cl` (centres undefined), the H1.0 immunofluorescence intensity was 99.2.
`Cc1ccc(C(=CCN2CCCC2)c2ccccn2)cc1.Cl` [Trans-triprolidine.HCl] was tested, and the H1.0 immunofluorescence intensity was 110.
With `COc1cc2c(Nc3ccc(Br)cc3F)ncnc2cc1OCC1CCN(C)CC1` [Vandetanib] the H1.0 immunofluorescence intensity was 142 (active).
For `Cn1c(=O)c(-c2c(Cl)cccc2Cl)cc2cnc(Nc3ccc(N4CCOCC4)cc3)nc21`, the H1.0 immunofluorescence intensity was 88.3.
In the case of `CC(=O)OCC(=O)NCCCOc1cccc(CN2CCCCC2)c1.Cl` [Roxatidine acetate.HCl], the H1.0 immunofluorescence intensity is reported as 99.
`O=C(NCCO)c1cc(C(=O)NCCO)cc(C(=O)NCCO)c1` was tested, and the H1.0 immunofluorescence intensity was 96.8.
`CC(=O)C1(O)CCC2C3CCC4=CC(=O)CCC4(C)C3CCC21C` (stereo not drawn) [17alpha-hydroxyprogesterone] showed an H1.0 immunofluorescence intensity of 99.8.
Work on `CC(COc1ccccc1)N(CCCl)Cc1ccccc1.Cl` (centres undefined) [Phenoxybenzamine.HCl] yielded an H1.0 immunofluorescence intensity of 102.
Compound `CCCCCCCCC=CCCCCCCCCCCCCC(=O)O` [14(Z)-Tricosenoic acid] has an H1.0 immunofluorescence intensity of 101.
Compound `Cl.c1ccc2c(c1)CCCC2C1=NCCN1` (centres undefined) [Tetrahydrozoline hydrochloride] has an H1.0 immunofluorescence intensity of 98.3.
For `Nc1ccn(C2CCC(CO)O2)c(=O)n1` (centres undefined) [2',3'-dideoxycytidine], the H1.0 immunofluorescence intensity was 87.7.
In the case of `CCN(CC)CC#CCOC(=O)C(O)(c1ccccc1)C1CCCCC1.Cl` (centres undefined) [Oxybutynin Chloride], the H1.0 immunofluorescence intensity is reported as 97.4.
`CCN(CC)CCOc1ccc(C(=C(Cl)c2ccccc2)c2ccccc2)cc1` [Clomiphene] showed an H1.0 immunofluorescence intensity of 116.
For `NCC(O)c1ccc(O)c(O)c1.O=C(O)C(O)C(O)C(=O)O` (stereo not drawn) [L(-)-Norepinephrine bitartrate], the H1.0 immunofluorescence intensity was 94.6.
Work on `Fc1ccc(-c2nc3n(c2-c2ccncc2)CCS3)cc1` yielded an H1.0 immunofluorescence intensity of 107.
Compound `Cc1ccc(OCCSc2ncccn2)c(Br)c1` [2-{[2-(2-bromo-4-methylphenoxy)ethyl]sulfanyl}pyrimidine] has an H1.0 immunofluorescence intensity of 107.
In the case of `COc1ccccc1N1CCN(CCCNc2c(C)c(=O)n(C)c(=O)n2C)CC1` [Urapidil, 5-Methyl-], the H1.0 immunofluorescence intensity is reported as 108.
Work on `CCOC(=O)CCNc1cc(N2CCc3ccccc3CC2)nc(-c2ccccn2)n1` yielded an H1.0 immunofluorescence intensity of 113.
`CCCCCCCCC=CCCCCCCCCCCCC(=O)O` [13(Z)-Docosenoic acid] showed an H1.0 immunofluorescence intensity of 102.
With `O=c1cc(-c2cccc3c2Sc2ccccc2S3)oc(N2CCOCC2)c1` [ATM Kinase Inhibitor] the H1.0 immunofluorescence intensity was 113.
For `O=C1c2c(O)ccc(O)c2C(=O)c2c(NCCNCCO)ccc(NCCNCCO)c21` [Mitoxantrone], the H1.0 immunofluorescence intensity was 120.
Work on `CC1(C)OC2CC(=O)OCC23C1CC(=O)C1(C)C3CCC2(C)C(c3ccoc3)OC(=O)C3OC321` (centres undefined) [Limonin] yielded an H1.0 immunofluorescence intensity of 90.
`CCCCCCCCCCCCCCCC(O)C(N)CO` (racemic) [DL-Dihydrosphingosine] gave an H1.0 immunofluorescence intensity of 100.
Work on `CCCNCC(O)COc1ccccc1C(=O)CCc1ccccc1` (centres undefined) [Propafenone] yielded an H1.0 immunofluorescence intensity of 103.
